Experimental data published in PubChem BioAssay AID651840 (Vanderbilt Specialized Chemistry Center, 2012).
Measured potencies and affinities stand elsewhere. Activity calls are given as the source filed them.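 Rule for the calls: active = mean concentration giving half inhibition of the glutamate calcium response below 30 µM; inactive = the rest.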

Biological target: Metabotropic glutamate receptor 3 (Rattus norvegicus) (UniProt P31422)
Assay: inhibitors of rat mGlu3 Galpha15 signaling – TREx293 cells, calcium flux, mGlu3 NAM project, dose response (AID 651840)
Conditions: TREx293 mGlu3/Galpha15, calcium fluorescence, glutamate EC80

Sequence of Metabotropic glutamate receptor 3 (Rattus norvegicus) (P31422 whole entry, looked up): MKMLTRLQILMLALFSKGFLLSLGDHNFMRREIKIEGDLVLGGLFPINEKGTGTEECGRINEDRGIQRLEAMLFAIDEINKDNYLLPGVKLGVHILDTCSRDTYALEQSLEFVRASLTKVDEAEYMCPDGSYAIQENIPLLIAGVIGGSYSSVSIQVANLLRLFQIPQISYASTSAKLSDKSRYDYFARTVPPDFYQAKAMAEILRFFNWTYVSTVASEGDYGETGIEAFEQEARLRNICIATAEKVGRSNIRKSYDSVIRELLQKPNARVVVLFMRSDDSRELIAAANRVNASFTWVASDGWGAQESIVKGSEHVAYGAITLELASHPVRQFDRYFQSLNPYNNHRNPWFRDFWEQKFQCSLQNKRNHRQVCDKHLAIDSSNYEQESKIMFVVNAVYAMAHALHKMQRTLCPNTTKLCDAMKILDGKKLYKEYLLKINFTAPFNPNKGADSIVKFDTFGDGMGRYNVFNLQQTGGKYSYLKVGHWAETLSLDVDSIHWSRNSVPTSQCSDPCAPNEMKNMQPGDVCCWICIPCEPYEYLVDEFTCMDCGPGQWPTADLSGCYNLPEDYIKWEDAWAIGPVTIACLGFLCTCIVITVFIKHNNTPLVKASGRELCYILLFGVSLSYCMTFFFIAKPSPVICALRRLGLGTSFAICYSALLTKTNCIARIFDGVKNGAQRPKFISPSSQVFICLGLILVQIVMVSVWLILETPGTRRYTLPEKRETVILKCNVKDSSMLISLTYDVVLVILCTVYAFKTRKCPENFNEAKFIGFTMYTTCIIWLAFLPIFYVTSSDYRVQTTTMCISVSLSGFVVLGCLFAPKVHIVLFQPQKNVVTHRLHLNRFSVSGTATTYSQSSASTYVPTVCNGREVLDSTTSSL

COc1cccc(COc2ccc(C(=O)N3CC(O)C3)cc2)c1
outcome: inactive

COc1ccc(C#Cc2ccc(C(=O)N3CCCC(O)(c4ccc5ccccc5c4)C3)cc2)cc1 (configuration not stated)
outcome: inactive

COc1ccc(C#Cc2ccc(C(=O)N3CCCC(O)(c4cccc(OC)c4)C3)cc2)cc1 (configuration not stated)
outcome: inactive

COc1ccc(C#Cc2ccc(C(=O)N3CCCC(O)(c4cccc(F)c4)C3)cc2)cc1 (configuration not stated)
outcome: inactive

COc1ccc(C#Cc2ccc(C(=O)N3CCCC(O)(c4ccc(F)cc4)C3)cc2)cc1 (configuration not stated)
outcome: inactive

COc1ccc(C#Cc2ccc(C(=O)N3CCCC(O)(c4ccccc4)C3)cc2)cc1 (configuration not stated)
outcome: inactive

COc1ccc(C#Cc2ccc(C(=O)N3CCCC(O)(c4ccc(Cl)cc4)C3)cc2)cc1 (configuration not stated)
outcome: inactive

COc1ccc(C#Cc2ccc(C(=O)N3CCCC(O)(CCC4OCCCO4)C3)cc2)cc1 (configuration not stated)
outcome: inactive

COc1ccc(C#Cc2ccc(C(=O)N[C@@H]3CCCNC3)cc2)cc1
outcome: inactive

COc1ccc(C#Cc2ccc(C(=O)N3CCCC(O)(c4ccccc4OC)C3)cc2)cc1 (configuration not stated)
outcome: inactive

COc1ccc(C#Cc2ccc(C(=O)N3CCCC(O)(c4ccncc4)C3)cc2)cc1 (configuration not stated)
outcome: inactive

O=C(c1ccc2cc(-c3cccc(-c4ccccc4)c3)ccc2c1)N1CCCC(CO)C1 (configuration not stated)
outcome: inactive
